INS-1E GSIS act: primary screen for activators of insulin secretion dependent on glucose, INS-1E cells, GLuc reporter luminescence | INS-1E GLuc reporter insulin secretion, 2-3 h | activation, % at 16.6 µM | 0.61% of 370,000 active | AID 743287;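 active = lowest replicate activation of at least 40%, so every replicate reaches that level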;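 also: 0% = median of neutral control wells and 100% = median of IBMX positive control wells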
rRNA inh HTS: inhibitors of bacterial rRNA selective over humanized ribosomes. E. coli WT GFP vs humanized-ribosome RFP mutants, fluorescence, 24 h; active compounds read low; DMSO median 0, no signal -100. GFP signal change (wild-type ribosome), % (no concentration beside the values). 1.6% of 350,000 active. AID 720706;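 active = significant combined selectivity score with lowered wild-type GFP, culture density cut under 30%, mutant RFP and density less affected; inactive = any of these conditions unmet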
ERAP1 inh: ERAP1 (human) enzyme inhibition | inhibition, % at 10.7 µM | Q9NZ08 | recombinant ERAP1, Leu-AMC fluorescence, 60 min | 0.15% of 340,000 active;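 active = mean replicate inhibition of at least 30%, or all replicates individually reaching that 30% level; inactive = mean below 30% and not every replicate reaching it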;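 also: 0% = neutral control wells and 100% = L-leucinethiol positive control wells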
Target sequence (Q9NZ08 whole entry, looked up): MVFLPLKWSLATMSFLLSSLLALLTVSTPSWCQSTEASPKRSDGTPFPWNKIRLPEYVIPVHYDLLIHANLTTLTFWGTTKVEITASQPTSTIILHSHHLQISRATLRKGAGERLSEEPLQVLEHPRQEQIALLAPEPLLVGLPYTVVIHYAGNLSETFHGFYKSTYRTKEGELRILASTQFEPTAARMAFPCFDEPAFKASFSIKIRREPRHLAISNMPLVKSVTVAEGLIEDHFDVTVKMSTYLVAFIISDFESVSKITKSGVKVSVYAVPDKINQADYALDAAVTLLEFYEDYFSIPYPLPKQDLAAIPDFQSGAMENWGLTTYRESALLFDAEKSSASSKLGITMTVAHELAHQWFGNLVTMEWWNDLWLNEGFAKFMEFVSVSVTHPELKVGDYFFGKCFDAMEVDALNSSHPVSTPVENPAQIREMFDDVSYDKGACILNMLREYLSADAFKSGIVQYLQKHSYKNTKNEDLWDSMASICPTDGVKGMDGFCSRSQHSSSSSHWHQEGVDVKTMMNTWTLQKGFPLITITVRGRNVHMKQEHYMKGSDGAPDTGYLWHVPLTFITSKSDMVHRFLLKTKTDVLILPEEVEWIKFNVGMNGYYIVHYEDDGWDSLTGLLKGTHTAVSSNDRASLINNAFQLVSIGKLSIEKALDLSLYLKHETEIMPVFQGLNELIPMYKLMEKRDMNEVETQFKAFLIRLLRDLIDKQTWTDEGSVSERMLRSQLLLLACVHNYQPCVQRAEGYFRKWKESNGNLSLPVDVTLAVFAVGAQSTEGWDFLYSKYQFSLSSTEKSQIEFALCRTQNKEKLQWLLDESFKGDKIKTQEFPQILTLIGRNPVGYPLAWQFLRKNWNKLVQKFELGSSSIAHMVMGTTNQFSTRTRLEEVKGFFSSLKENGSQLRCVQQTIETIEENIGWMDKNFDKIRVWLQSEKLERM
CaV13 FRET inh: Disruptors of the CACNA1D IQ motif to Ca2+-dependent inactivation inhibitor domain association, primary screening, Förster resonance energy transfer in intact living …; HEK cells, CFP/YFP FRET ICDI-IQ, plate reader, 10 min; percent FRET-ratio fall versus neutral wells; inhibition, % at 12.3 µM; 0.098% of 340,000 active; AID 743397;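 active = mean replicate inhibition of at least 30% and at least 1% of replicates passing that level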;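 also: 0% = median of the neutral control wells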
PGC1a acetyl inh: modulators of PGC1a acetylation; AID 651687; 0.17% of 350,000 active; inhibition, % at 15.6 µM; U2OS PGC1a acetylation, AlphaScreen anti-acetyl-lysine; with virally co-expressed GCN5 acetyltransferase;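 active = every replicate shows inhibition of at least 40%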;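 also: 0% = neutral control wells and 100% = positive control wells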
DENV2 CPE: DENV2-induced cell death inhibition; DENV2-infected cells, cytopathic effect rescue, plate reader; CPE inhibition, % at 9.99 µM; 1.7% of 350,000 active; in the data active = CPE inhibition above about 20%, passing the limit was not always enough; tested in BHK-21 cells;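 also: 0% = median of neutral control wells and 100% = median of positive control wells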
The depositor's hits bear a star; . = not tested or not shown; ! = a repeat was not active. An excerpt weighted towards active compounds, which were near 3.2% of everything screened.

SMILES | INS-1E GSIS act | rRNA inh HTS | ERAP1 inh | CaV13 FRET inh | PGC1a acetyl inh | DENV2 CPE
O=C(C[C@@H]1CC[C@H]2[C@@H](COC[C@@H](O)CN2C(=O)Nc2ccc(F)cc2)O1)NC1Cc2ccccc2C1 | -13 | -4 | 0 | . | 6 | -2
C[C@H](CO)N1C[C@H](C)[C@H](CN(C)C(=O)C2CC2)OCc2cnnn2CCCC1=O | 8 | 9 | 1 | -4 | -2 | 113*!
COc1ccc(Cl)cc1NC(=O)COC(=O)CNC(=O)c1ccc([N+](=O)[O-])c(C)c1 | 0 | . | . | -19 | 1 | .
C[C@@H]1CCCCO[C@@H](CN(C)C(=O)Nc2ccccc2)[C@@H](C)CN([C@H](C)CO)C(=O)c2cc(NS(=O)(=O)c3cn(C)cn3)ccc2O1 | 29 | 5 | 0 | . | 3 | -7
CCNC(=O)[C@@H]1[C@@H](CO)[C@@H]2Cn3c(ccc(-c4ccc(F)cc4)c3=O)[C@H]1N2Cc1ccccc1F | -6 | -4 | -3 | . | 8 | -5
C=CC#CC1(O)CC(C)[N+](C)(C)CC1C (stereo not given) | 14 | 17 | 106* | -7 | . | .
CC(=O)N1CCN(C(=O)c2cccc(S(=O)(=O)N3c4ccccc4CC3C)c2)CC1 (stereo not given) | -11 | 1 | 1 | -6 | 6 | 4
CCOC(=O)CN(C(=O)CSc1nnc(CNc2ccc(C)cc2C)n1CC)c1ccccc1 | . | . | . | -4 | -5 | .
COc1ccc(NC(=O)Nc2ccc3c(c2)C(=O)N([C@@H](C)CO)C[C@H](C)[C@H](CN(C)Cc2ccc(C(=O)O)cc2)OCCCC[C@@H](C)O3)cc1 | 0 | 1 | 1 | . | 10 | 59*
Cc1ccc(S(=O)(=O)N[C@H]2CC[C@@H](CCNC(=O)Nc3ccc(Cl)cc3)O[C@@H]2CO)cc1 | 3 | -20 | 1 | . | 3 | -1
CCOc1cc(/C=C2\SC(=S)N(NS(=O)(=O)c3ccccc3)C2=O)ccc1O | 10 | -9 | 6 | -6 | 7 | 0
COc1ccc(S(=O)(=O)NC2CCCCC2)cc1C | 43* | -6 | 11 | -10 | -12 | -1
CC(=O)NCC(=O)NC1CCCc2c1cnn2-c1ccc(C(C)(C)C)cc1 (stereo not given) | -9 | -10 | -2 | -19 | -8 | 31*
Cc1ccccc1S(=O)(=O)N1C[C@@H](O)COC[C@@H]2O[C@@H](CC(=O)NCc3ccccc3Cl)CC[C@H]21 | -2 | 2 | 3 | . | -3 | 0
CCOc1ccc2c(c1)sc(N)[n+]2Cc1cc(C)cc2cccnc12 | -7 | . | . | -3 | -5 | .
COc1cc2cc(CCCOC(=O)CCC(=O)O)oc(=O)c2cc1OC | 19 | -1 | . | -5 | 7 | 28*
COC(=O)c1ccc(CNCC(O)COc2ccc(-c3ccccc3)cc2)cc1 (stereo not given) | 4 | -20 | -7 | -3 | -10 | 10
CC(O)/C=C/c1cccc[n+]1C (stereo not given) | 2 | 27 | 107* | -7 | 12 | 1
COc1ccc(C(C)=O)cc1OCc1ccccc1 | 23 | -4 | 1 | -5 | . | -6
C/C=C/c1cnc2c(c1)C(=O)N([C@@H](C)CO)C[C@H](C)[C@H](CN(C)Cc1cccc(C(=O)O)c1)O2 | 13 | 0 | 9 | . | 8 | 3
CC(C)NC(=O)NCC[C@@H]1CC[C@@H](NC(=O)CN(C)C)[C@@H](CO)O1 | -6 | 0 | 3 | . | 16 | -3
COc1cccc(CN2CC3(CCN(C(C)=O)CC3)c3c(n(C)c4cc(OC)ccc34)[C@@H]2CO)c1 | -12 | 6 | . | . | . | .
CC(C)N(CCc1ccncc1)C(=S)Nc1cccc(Cl)c1 | -20 | -17* | 1 | -3 | -13 | 10
COc1cc(C(c2c(C(=O)O)[nH]c3ccccc23)c2c(C(=O)O)[nH]c3ccccc23)ccc1OCc1ccccc1 | 17 | 11 | 13 | 103* | -11 | 7

High-throughput results deposited in PubChem by Broad Institute.
